Measured values: the supplement of paper PMC3334620
Whole data set: some 33,000 sequences, median “E-score (-0.5 to 0.5)” near -0.015, cut for the highest 2% near 0.3. The list comes from a sample in which the highest values are over-represented; it also holds similar and randomly drawn sequences.

target: T1, Abf1 (UniProt P14164); experiment: PBM E-score (8-mer binding enrichment) (E-score (-0.5 to 0.5)); higher = stronger / more preferred TF binding; details: protein concentration: 200 nM; construct: GST-full length
T1 sequence: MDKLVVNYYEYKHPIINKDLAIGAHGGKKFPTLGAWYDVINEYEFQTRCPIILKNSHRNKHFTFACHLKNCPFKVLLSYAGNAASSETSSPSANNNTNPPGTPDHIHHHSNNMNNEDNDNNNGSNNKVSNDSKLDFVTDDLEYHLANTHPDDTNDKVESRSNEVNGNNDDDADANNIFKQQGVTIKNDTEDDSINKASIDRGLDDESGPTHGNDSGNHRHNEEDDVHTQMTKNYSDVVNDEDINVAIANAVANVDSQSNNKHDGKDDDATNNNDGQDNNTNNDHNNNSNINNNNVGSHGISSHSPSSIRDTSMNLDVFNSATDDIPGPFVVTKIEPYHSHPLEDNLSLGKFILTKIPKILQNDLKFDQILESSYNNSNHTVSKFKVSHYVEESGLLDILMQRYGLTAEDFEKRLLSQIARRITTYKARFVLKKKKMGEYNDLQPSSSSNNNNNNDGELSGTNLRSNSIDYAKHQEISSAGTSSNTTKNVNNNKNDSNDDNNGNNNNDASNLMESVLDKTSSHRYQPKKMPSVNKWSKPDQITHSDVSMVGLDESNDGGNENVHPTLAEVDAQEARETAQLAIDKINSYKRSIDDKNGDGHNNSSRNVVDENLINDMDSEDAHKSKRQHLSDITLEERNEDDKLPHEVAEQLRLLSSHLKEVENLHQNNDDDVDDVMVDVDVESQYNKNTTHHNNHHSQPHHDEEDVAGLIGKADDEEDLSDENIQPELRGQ
How it was run: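 Masliner-normalised scans of fluorescent anti-GST signal were the basis for scoring. That signal came from GST-tagged yeast transcription factors applied at about 100-200 nM to double-stranded universal all-10-mer Agilent arrays on fresh or once-stripped slides. Each ungapped eight-base word, pooled with its reverse complement, received an E-score from the Universal PBM Analysis Suite.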

| Sequence | PBM E-score |
| --- | --- |
| CACGAGTC | 0.0257 |
| CACGACGA | 0.263 |
| ATTGTGGG | -0.127 |
| TCAGGCGA | 0.0781 |
| CCCCCAGA | -0.326 |
| CGTGATGC | 0.0552 |
| CCCGTGCA | 0.0856 |
| AACATTTA | 0.0911 |
| CAATCTAC | -0.0654 |
| GTGAAAAC | 0.138 |
| CTCTATAC | 0.116 |
| CTTTATCA | 0.313 |
| GTGATTTA | 0.317 |
| AGCCTGAG | -0.27 |
| AGTCACTC | 0.232 |
| CACGTCTA | 0.166 |
| AGACCTAA | -0.206 |
| AGCAGGCA | -0.114 |
| GTTAGTGA | 0.17 |
| CGCATCAA | 0.081 |
| CAACGATA | 0.25 |
| ATCCGGGC | -0.197 |
| GAACGAAC | 0.121 |
| GCGTACGA | 0.317 |
| ATGTCAAG | -0.0386 |

| Sequence | PBM E-score |
| --- | --- |
| AATACGAA | 0.337 |
| CCACCTAG | -0.225 |
| AGTTATCG | 0.223 |
| ACGGCGAC | 0.224 |
| AAGTGATT | 0.347 |
| CGCCGTCC | 0.308 |
| TGACATAA | 0.351 |
| GACGGGAA | 0.098 |
| ACGACCGC | 0.041 |
| AAATGGAG | 0.0525 |
| ACATCAGT | -0.0164 |
| GACCTGGC | -0.0415 |
| AGCGTCAA | -0.00287 |
| CTCAATGA | 0.0427 |
| GCTATGCA | -0.102 |
| AGACAAGC | -0.0992 |
| CGTCGTTC | 0.313 |
| ACGTTGGA | 0.142 |
| GAATACGA | 0.253 |
| GGTGATAA | 0.404 |
| AGACGGCT | -0.0258 |
| CTTGTCAC | 0.357 |
| ATATCCAA | 0.149 |
| ATGATGAG | 0.141 |
| ACTCGTAT | 0.305 |

| Sequence | PBM E-score |
| --- | --- |
| CAAGGAGC | -0.363 |
| CACTGCAA | 0.0215 |
| CCTGTCTC | -0.123 |
| ATAAGGAT | -0.00817 |
| CACGTCAG | 0.0977 |
| TCCCGAAA | 0.0516 |
| ATATTAAA | 0.33 |
| ATACGATC | 0.307 |
| AAATATGT | 0.334 |
| ATGGTACA | -0.0607 |
| GCTCGTGA | 0.0759 |
| ATGGACTC | -0.134 |
| GCCGTACC | 0.356 |
| GTGATCCA | 0.132 |
| ACTTGAAT | 0.0842 |
| TAATATCA | 0.344 |
| CAGAGTAG | -0.205 |
| GTAAGTGA | 0.208 |
| AAGGACAT | 0.0941 |
| AAAAGATA | 0.182 |
| TTAGCCAA | -0.00286 |
| ACCCGGAG | -0.0473 |
| CATGTACG | 0.319 |
| GATCGCCA | 0.165 |
| CTGGATGA | 0.0651 |

| Sequence | PBM E-score |
| --- | --- |
| GATGATAA | 0.36 |
| GCCAGCAC | -0.0263 |
| TTGACAAA | 0.182 |
| AAACCGCG | -0.0683 |
| ACGCAGTC | -0.224 |
| ACATATCG | 0.118 |
| CTCACTCA | 0.0709 |
| CTGATGAA | 0.0318 |
| AGAATGAC | 0.255 |
| AAACCGGA | 0.00218 |
| AGAAACGC | -0.132 |
| GTTGGTCA | 0.221 |
| CATGATAC | 0.236 |
| ATACGCGG | -0.114 |
| AGTGATAT | 0.442 |
| CAACTGGA | -0.182 |
| CGTTTATC | 0.297 |
| AGTCATTA | 0.037 |
| GCAGGTAC | -0.221 |
| AATGAAGT | -0.0259 |
| GAATGATA | 0.397 |
| CGTCGTCA | 0.24 |
| AGGTACCT | -0.101 |
| ATTGATAA | 0.27 |
| CATTGCCG | 0.0936 |

| Sequence | PBM E-score |
| --- | --- |
| GATGACAA | 0.369 |
| CATCCCCG | -0.108 |
| CGCGTGAC | 0.303 |
| GGCGTGCA | -0.0867 |
| ACCACTAA | -0.0853 |
| AGCTTGAA | -0.106 |
| GCTTATCA | 0.0367 |
| CCATTTCC | -0.0246 |
| AATGTCAT | 0.306 |
| AGCGTCAC | -0.00719 |
| AAACCGAC | -0.0139 |
| AATGACAC | 0.227 |
| ACGTAAAA | 0.317 |
| AAATCGTA | 0.267 |
| ATACGGCA | 0.376 |
| AAGATCGG | -0.163 |
| TCATATCA | 0.315 |
| CTATCAAA | 0.121 |
| CATGTCAA | 0.105 |
| GCAGTTAA | -0.0142 |
| CGTGATAA | 0.408 |
| GCACGACA | 0.338 |
| GGTCTTTA | 0.0661 |
| ACGAAGAT | 0.284 |
| TACCGTCA | 0.262 |

| Sequence | PBM E-score |
| --- | --- |
| ACGTATAG | 0.186 |
| CCAGTCTA | -0.227 |
| CAAATAGA | 0.0564 |
| AATTCACT | -0.102 |
| GTGATGAA | 0.207 |
| ACGACGAA | 0.373 |
| ACTAAAAG | 0.0434 |
| TCATACGA | 0.328 |
| GGGACGTA | 0.159 |
| CGCGCCTC | -0.14 |
| GCAACTCC | -0.257 |
| ACAGGTCA | -0.0348 |
| GCGAACTA | -0.0767 |
| GCCTACGA | 0.239 |
| CGACGTAC | 0.322 |
| ATACGGTG | 0.297 |
| CGACATTA | 0.317 |
| GCGTTCAA | -0.0872 |
| CGACATTC | 0.0424 |
| CTCAGCCA | -0.0785 |
| AAATACGC | 0.0308 |
| ATGATCAT | 0.387 |
| CGACGATA | 0.373 |
| ATATAAAA | 0.185 |
| CTTCAGAA | -0.179 |

| Sequence | PBM E-score |
| --- | --- |
| ATTGATGC | 0.0481 |
| CATTATCG | 0.0198 |
| CTGACATA | 0.0493 |
| GACGATAC | 0.278 |
| TACGCGCA | 0.0188 |
| AGATAAGA | 0.194 |
| GTAGGGTA | 0.0591 |
| CTTGATAA | 0.138 |
| ACTCGAGA | -0.0317 |
| AAGATCGC | 0.169 |
| ATACTTTA | 0.094 |
| AGGGCTTC | 0.0312 |
| AGTGGTGA | 0.131 |
| TGGGGCAA | -0.281 |
| ACGATGGC | 0.0358 |
| CTCGTGAA | 0.224 |
| AATACGGT | 0.194 |
| ACGATCAT | 0.222 |
| ATGATGAC | 0.306 |
| GTGACAGA | 0.359 |
| CCCTACCA | 0.0127 |
| CTTATCAC | 0.369 |
| GACCCTAA | 0.012 |
| ATCATTCC | 0.25 |
